Assay outcomes from PubChem BioAssay.
This is a sample that favours compounds with a hit; in the whole collection about 3.1% have one here.
uPA surface inh: blocks generation of uPA at the cell surface. cell surface uPA generation assay, qHTS. Potency, µM (series often up to 38.3 µM), for the others: at the highest dose activity change, negative = inhibition, hits mostly inhibitors. actives 0.31% (n = 330,000). AID 540303; active = well fitted inhibition curve with a large enough effect; inconclusive = small, poorly fitted or top-dose-only effect; inactive = no such curve, though single readings can be large or run the other way; tested in mouse RAW 264.7 cells; also: potency is read from the fitted curve at half-maximal effect; % is scaled to controls: 0 for no effect and ±100 for the full control effect; nearly all actives have a fitted effect of over 55% in size
RGS4 inh: inhibitors of human regulator of G protein signaling 4 | P49798 | Transcreener GDP fluorescence polarization, RGS4-accelerated GTP hydrolysis | Potency, µM (highest dose often 114 µM), inactives show at the highest dose activity change, negative = inhibition, hits mostly inhibitors | actives 0.039% (n = 390,000) | AID 504845; active = well fitted inhibition curve with a large enough effect; inconclusive = small, poorly fitted or top-dose-only effect; inactive = no such curve, though single readings can be large or run the other way; also: potency is read from the fitted curve at half-maximal effect; % is scaled to controls: 0 for no effect and ±100 for the full control effect; nearly all actives have a fitted effect of over 75% in size
Target sequence (P49798 whole entry, looked up): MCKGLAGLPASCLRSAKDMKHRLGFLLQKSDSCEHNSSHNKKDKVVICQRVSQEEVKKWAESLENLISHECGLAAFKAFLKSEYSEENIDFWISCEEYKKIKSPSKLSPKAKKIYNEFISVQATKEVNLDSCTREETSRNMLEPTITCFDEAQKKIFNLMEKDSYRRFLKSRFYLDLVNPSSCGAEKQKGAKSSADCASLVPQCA
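MLSMR compounds (23 nl, pin-transferred) preincubated 10 min at room temperature with a 500nM (2x) first reagent, then RGS4 at 900nM (2x) plus Transcreener GDP mix added; fluorescence polarization (620/688 nm) read before and after 90 min at 30 °C.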
D3 ag: activates the human D3 dopamine receptor; actives 0.58% (n = 410,000); D3R DiscoveRx beta-arrestin cells, luminescence, 90 min; max activation, %; in the data active = max activation above about 30%; also: 0% is about no effect
Target sequence (P35462 whole entry, looked up): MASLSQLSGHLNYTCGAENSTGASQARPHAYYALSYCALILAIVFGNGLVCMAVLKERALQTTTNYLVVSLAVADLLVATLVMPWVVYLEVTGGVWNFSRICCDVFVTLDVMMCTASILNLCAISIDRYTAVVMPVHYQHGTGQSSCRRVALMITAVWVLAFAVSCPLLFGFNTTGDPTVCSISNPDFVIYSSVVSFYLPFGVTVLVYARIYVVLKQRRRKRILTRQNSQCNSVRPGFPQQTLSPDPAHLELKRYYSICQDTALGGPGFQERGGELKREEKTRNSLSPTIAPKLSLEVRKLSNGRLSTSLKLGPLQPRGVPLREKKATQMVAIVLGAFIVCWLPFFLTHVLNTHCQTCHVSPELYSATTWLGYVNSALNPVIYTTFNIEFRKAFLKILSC
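Cells at 1500/well, incubated overnight, then treated with pinned compounds (dopamine as control) for 90 min at 37 degrees C. DiscoveRx reagent added for 30 - 60 minutes at room temperature; luminescence read.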
DRD3 antagonist: blocks the human D3 dopamine receptor. actives 2.5% (n = 360,000). max response, negative = inhibition, %. D3R cells, DiscoveRx beta-arrestin luminescence, antagonist mode; stronger effect = lower value. AID 652054; in the data active = max response below about -50%; inconclusive = no clear call, values can overlap the other calls; also: % is scaled to controls: 0 for no effect and ±100 for the full control effect
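Cells expressing the human receptor were seeded at 1500 cells/well, incubated overnight at 37 degrees C in 5% CO2, then exposed to library compounds with dopamine controls for 90 minutes at 37 degrees C before luminescent detection.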
* hit, by the source's call; ! = not confirmed by another sample.

Screening Cc1ccc(/C=C/C(=O)NC2CCCCCCC2)o1 returned uPA surface inh -18%, RGS4 inh inconclusive, D3 ag -18 and DRD3 antagonist -61*.
O=C1C2C3C=CC(C3)C2C(=O)N1/N=C/c1cc(Br)cc([N+](=O)[O-])c1O (configuration not stated) was read as uPA surface inh -5%, RGS4 inh -12%, D3 ag -17 and DRD3 antagonist -68*.
COCCCNC(=O)c1ccc(N2CCCC2)c(NS(=O)(=O)c2ccc(C)cc2)c1 was read as RGS4 inh -7%, D3 ag 1 and DRD3 antagonist -20.
For CC(=O)OCC(=O)[C@@]1(O)CC[C@H]2[C@@H]3CCC4=CC(=O)CC[C@]4(C)C3=CC[C@@]21C the results were D3 ag -3.
`COc1ccccc1C(=O)Nc1cccc(OCc2cc(=O)n3c(C)csc3n2)c1` gave RGS4 inh inconclusive and D3 ag 0.
For c1ccc2c(c1)OC(CCCN1CCCCC1)c1ccccc1S2 (configuration not stated) the results were uPA surface inh -5%, RGS4 inh -11%, D3 ag -2 and DRD3 antagonist -4.
For CS(=O)(=O)c1ncc(Cl)c(C(=O)Nc2ccc(N3CCOCC3)cc2)n1 the results were uPA surface inh inconclusive, RGS4 inh inconclusive, D3 ag -29 and DRD3 antagonist -78*.
`Cc1onc(-c2ccccc2Cl)c1C(=O)O/N=C(\N)c1ccc([N+](=O)[O-])o1` gave uPA surface inh 4.5µM*, RGS4 inh 9%, D3 ag 3 and DRD3 antagonist -12.
`CC(C)c1ccc(CC(C)C2C3=C(CCCC3=O)OC3=C2C(=O)CCC3)cc1` (configuration not stated) gave uPA surface inh 5%, RGS4 inh -29%, D3 ag 5 and DRD3 antagonist 3.
Screening Cc1ccccc1CN1C(=O)c2ccccc2Sc2ccc(C(=O)NC3CCCCC3)cc21 returned RGS4 inh -10% and D3 ag -5.
Screening N#Cc1c(NC(=O)CN2CCOCC2)oc(-c2ccccc2)c1-c1ccccc1 returned uPA surface inh 3%, RGS4 inh 26%, D3 ag -3 and DRD3 antagonist -59*.
Screening COc1ccc(N2CCN(C(=O)CSc3nc(-c4ccccc4)no3)CC2)cc1 returned RGS4 inh -8% and D3 ag -10.
`COc1cc(NC(=O)CNS(=O)(=O)c2cccs2)cc(OC)c1OC` gave RGS4 inh 17% and D3 ag 4.
COCCCNCCCOc1ccc(Cl)cc1Br was read as uPA surface inh 2%, RGS4 inh 25%, D3 ag -7 and DRD3 antagonist inconclusive.
For CNc1nc(-c2ccccc2)c2sccc2n1 the results were D3 ag -13 and DRD3 antagonist -74*.
For CCN(Cc1ccccc1)Cc1c(O)ccc2c(=O)c(-c3ccccc3OC)c(C(F)(F)F)oc12 the results were RGS4 inh 17% and D3 ag -7.
`Cc1cc(S(=O)(=O)NCCc2csc(-c3cccc(F)c3)n2)ccc1F` gave RGS4 inh -15% and D3 ag -17.
`CCOC(=O)c1ccc(NC(=O)Cn2nnc(-c3ccccc3C)n2)cc1` gave uPA surface inh 1%, RGS4 inh 0%, D3 ag 6 and DRD3 antagonist 1.
For Nc1ccc(C(=O)OCc2nc3ccccc3s2)cc1 the results were uPA surface inh -3%, RGS4 inh 12%, D3 ag -5 and DRD3 antagonist -51*.
For Cc1cc(C(=O)N/N=C/c2cc(Br)cc([N+](=O)[O-])c2O)c2ccccc2n1 the results were uPA surface inh -9%, RGS4 inh 9%, D3 ag -14 and DRD3 antagonist -94*.
Screening CCn1cc(CN2CCC(C(=O)Nc3ccc(Oc4ccccc4F)cc3)CC2)c(C)n1 returned uPA surface inh -7%, RGS4 inh -5%, D3 ag -12 and DRD3 antagonist inconclusive.
`Cc1ccc(Nc2nnc(SCC(=O)NCCN3C(=O)CSC3=O)s2)cc1C` gave uPA surface inh 5µM*, RGS4 inh -3%, D3 ag 0 and DRD3 antagonist 2.
`CN(CC1CCCN(CCc2cccc(C(F)(F)F)c2)C1)C(=O)c1ccco1` (configuration not stated) gave uPA surface inh 1%, RGS4 inh 18%, D3 ag -13 and DRD3 antagonist -63*.
Screening Cc1ccc(C2CC(=O)N(Cc3ccccc3)c3c2c(C)nn3-c2nc(C)cc(C)n2)cc1 (configuration not stated) returned RGS4 inh -7% and D3 ag -12.
CC(C)C(=O)C1=Cc2cc([N+](=O)[O-])ccc2OC1N1CCOCC1 (configuration not stated) was read as uPA surface inh -29%, RGS4 inh -9%, D3 ag -6 and DRD3 antagonist inconclusive.
CCCCC1=CC2=C(c3ccco3)C(=O)C(C)(OC(=O)c3ccc(OC)cc3)C(=O)C2=CN1CC1CC1 (configuration not stated) was read as uPA surface inh -14%, RGS4 inh -41%, D3 ag -36 and DRD3 antagonist -64*.
`Cc1nc([N+](=O)[O-])c(Br)n1Cc1ccc(Cl)c(Cl)c1` gave uPA surface inh inconclusive, RGS4 inh 5%, D3 ag -15 and DRD3 antagonist -76*.
Screening COc1cc(C2C(C(=O)c3cccs3)=C(O)C(=O)N2c2cc(C)on2)ccc1O (configuration not stated) returned uPA surface inh 2%, RGS4 inh -14%, D3 ag -2 and DRD3 antagonist 0.
`O=C1CCC2CN3CCc4c([nH]c5ccccc45)C3CC2C1` (configuration not stated) gave D3 ag -12 and DRD3 antagonist -90*.
For N#C/C(=C\c1ccc(-c2cccc(Cl)c2)o1)C(=O)Nc1cccc2cccnc12 the results were uPA surface inh 1%, RGS4 inh inconclusive, D3 ag 0 and DRD3 antagonist -51*.
`Cn1cccc1/C=N/NC(=O)Cn1cnc2ccccc21` gave uPA surface inh 3%, RGS4 inh -5%, D3 ag 3 and DRD3 antagonist -75*.
Screening CCCCN(C)S(=O)(=O)c1ccc(C(=O)Nc2nnc(CSC)o2)cc1 returned uPA surface inh -11%, RGS4 inh 9%, D3 ag -2 and DRD3 antagonist -98*.
Clc1ccccc1OCc1nn[nH]n1 was read as uPA surface inh 3%, RGS4 inh -7%, D3 ag 6 and DRD3 antagonist -13.
